This is a sample that favours compounds with a hit; in the whole collection about 11% have one here.
AMA1 RON2 block: qHTS for Inhibitors of AMA1-RON; Towards Development of Antimalarial Drug Lead: Primary Screen; Plasmodium falciparum AMA1 (3D7) - RON2 peptide interaction; AlphaScreen AMA1-biotinylated RON2 peptide binding; Potency, µM (titrated, usually from 58.2 µM), for inactives: top-dose activity change, negative = inhibition, most hits filed as inhibitors; 360,000 compounds, 0.2% hits;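 further: 0% = vehicle wells and -100% = peptide control; nearly all actives have a fitted effect of over 45% in size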
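AMA1 (3D7) with his tag at 25 nM final met compounds first, then biotinylated RON2 peptide at 25 nM; detection used donor plus acceptor beads, 10 µg/mL apiece, read by AlphaScreen after 30 min at room temperature.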
Pf growth 96h: Primary qHTS for delayed death inhibitors of the malarial parasite plastid, 96 hour incubation. P. falciparum luciferase reporter growth, 96 h. Potency, µM (titrated, usually from 28.7 µM), without a hit: at the highest dose activity change, negative = inhibition, most hits filed as inhibitors. 320,000 compounds, 6.9% hits; further: on the % scale 0 is the no-effect control and ±100 the full control effect
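Erythrocytes infected with luciferase-expressing P. falciparum were dispensed at 2% hematocrit and 0.05% parasitemia (final), then incubated with compounds 96 hours at 37 C in 5% CO2. Luminescence after detection reagent addition reported growth.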
Sm TGR inh: qHTS Assay for the Inhibitors of Schistosoma Mansoni Peroxiredoxins; purified TGR, DTNB reduction, TNB absorbance 405 nm; Potency, µM (series often up to 114 µM), for inactives: at the highest dose activity change, negative = inhibition, hits mostly inhibitors; 360,000 compounds, 3% hits; AID 485364, 2010; further: on the % scale 0 is the no-effect control and ±100 the full control effect; nearly all actives have a fitted effect of over 60% in size
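TGR 20 nM + NADPH 100 uM (dispensed conc.), cpd preinc 15 min RT; start with NADPH (500 uM addition) then DTNB (15 mM addition). Kinetic TNB absorbance, 405 nm filter. Four-parameter Hill fit across titration.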
Pf growth 48h: Primary qHTS for delayed death inhibitors of the malarial parasite plastid, 48 hour incubation | P. falciparum luciferase growth in erythrocytes, 48 h | Potency, µM (series often up to 28.7 µM), inactives show at the top dose activity change, negative = inhibition, most hits filed as inhibitors | 310,000 compounds, 5.9% hits | AID 504832, 2011; further: on the % scale 0 is the no-effect control and ±100 the full control effect
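Parasite viability was followed by luminescence of a genomically integrated firefly luciferase. Cultures held 0.1% parasitemia at 2% hematocrit (final), incubated under 5% CO2 at 37 C.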
NS1 function inh: qHTS Assay for Inhibitors of Influenza NS1 Protein Function | AID 2326, 2010 | Potency, µM (series often up to 46.1 µM), inactives show top-dose activity, positive = more growth | 270,000 compounds, 0.4% hits; calls by dose curve; further: actives are rising curves; nearly all actives have a fitted effect of over 50% in size
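Growth recovery, yeast-based: influenza A NS1 expressed in S. cerevisiae causes slow growth, and suppressors are detected by OD600. The parent strain without NS1 is used as positive control.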
The depositor's hits bear a star; u = inconclusive; x = not tested or not shown; [ ] = dose if it differs, or a comment. Unless noted, the call rests on the fitted dose curve; in most records, active means well fitted curve in the direction sought with a large enough effect; inconclusive means small, poorly fitted or top-dose-only effect, or another doubt; inactive means no such curve, though single readings can be large; an effect the other way counts as inactive or inconclusive. Potency means the concentration at half of the fitted maximal effect.

SMILES	AMA1 RON2 block	Pf growth 96h	Sm TGR inh	Pf growth 48h	NS1 function inh
O=C(Nc1ccc(C(=O)O)cc1)/C(=C\c1ccco1)NC(=O)c1ccccc1	-5%	9.3µM*	x	-8%	2%
CCC(NS(=O)(=O)c1cccs1)c1ccc(C)cc1 (stereo not given)	-11%	u	-10%	u	x
CCOC(=O)c1[nH]cnc1N=Nc1c(O)ccc2ccccc12	29%	2.3µM*	-12%	2.9µM*	11%
CCN1CCN(C(CNS(=O)(=O)c2ccc(OC)c(C)c2)c2cccnc2)CC1 (stereo not given)	11%	15µM*	-2%	-5%	-3%
O=C(CCN1C(=O)c2ccccc2S1(=O)=O)Nc1ccc(F)c([N+](=O)[O-])c1	2%	5%	-4%	35%	x
CCOc1ccccc1N(C(=O)CNS(=O)(=O)c1ccccc1)C(CC)C(=O)NCc1ccco1 (stereo not given)	-17%	7.4µM*	u	x	-4%
O=C(c1[nH]ncc1-c1cccc(Br)c1)C1CO1 (stereo not given)	15%	u	11µM*	15µM*	-2%
CCOc1ccc(N2C(=O)CSC2=S)cc1	9%	13µM*	2%	-2%	-147%
CCCCCN(C(=O)CCC(=O)OCC(=O)N(CC#N)c1ccccc1)c1c(N)n(CCCC)c(=O)[nH]c1=O	1%	21%	-6%	-4%	x
CCC1CN(C(=O)Nc2cc(Cl)ccc2C(=O)OC)c2ccccc2S1 (stereo not given)	x	x	-5%	x	x
CCOC(=O)c1c(CSc2ccccc2)n(C)c2ccc(O)c(CN3CCN(C)CC3)c12	-20%	u	18µM*	u	u
O=C(Nc1ccccn1)c1ccc(=O)[nH]n1	24%	x	15%	1%	4%
Cc1cc(N/N=C/c2ccc(N(C)C)cc2)c2ccccc2n1	50%	44%	1%	24%	-79%
CS/C(=C\[N+](=O)[O-])Nc1ccc(F)cc1	6%	-11%	0.25µM*	u	6%
COc1ccccc1NS(=O)(=O)c1cc(C(=O)N2CCN(C(=O)c3ccco3)CC2)ccc1F	-8%	x	x	x	x
CN(C)S(=O)(=O)c1cc(NC2CC(=O)N(c3ccc(F)cc3)C2=O)ccc1Cl (stereo not given)	-1%	31%	25µM*	-11%	x
CSc1ccc(C(=O)C2CCCN(Cc3cccc4nccnc34)C2)cc1 (stereo not given)	-22%	u	-22%	10µM*	3%
O=C(Nc1nccs1)C1CC(=O)N(c2ccccc2)C1 (stereo not given)	-1%	-14%	10%	17%	1%
CC(C)C[C@H]1CNC(=S)N1CC1CCN(CCCC2CCCCC2)CC1	4%	x	x	x	x
CC(C)(C)n1nnnc1C(c1cccnc1)N1CCN(C2CCCCC2)CC1 (stereo not given)	5%	-2%	-17%	12%	-1%
COC(=O)C1=C(c2cccc(OCc3ccccc3)c2)C[C@@H]2CC[C@H]1N2C(=O)NCCCOC(C)C	9%	u	-1%	u	x
CCCNC(=O)C1(C)CCCN(C(=O)Cc2ccc(OC)c(OC)c2)C1 (stereo not given)	7%	x	x	x	x
CCOc1ccccc1N1CCN(Cc2cnc(-c3ccccc3)[nH]2)CC1	-13%	9.3µM*	0%	13µM*	-5%
CC(CNC(=O)c1csc2c1CCCCC2)c1ccccc1 (stereo not given)	x	x	-1%	x	x
O=C(CCN1CCN(S(=O)(=O)c2cccc([N+](=O)[O-])c2)CC1)Nc1ccccc1F	-4%	u	-4%	-8%	-11%
SMILES	AMA1 RON2 block	Pf growth 96h	Sm TGR inh	Pf growth 48h	NS1 function inh
Cc1nnc(NC(=O)C2CCN(S(=O)(=O)c3cc([N+](=O)[O-])ccc3Cl)CC2)o1	-1%	8%	35µM*	-21%	x
COc1ccc(-c2nc3c(c(SCC(=O)N4CCCCC4)n2)Cc2cc(Cl)ccc2O3)cc1	x	x	1%	x	x
CC(C)Cc1cc(C(=O)N2CCC(N3CCC(C(=O)N4CCOCC4)CC3)CC2)n[nH]1	2%	u	0%	37%	-1%
COc1ccc(S(=O)(=O)c2cnc3ccc(OC)cc3c2N2CCC3(CC2)OCCO3)cc1	-7%	8.3µM*	-7%	u	8%
COc1ccc2c(CNCCc3ccccc3OC)c(C(=O)O)n(Cc3ccc(F)cc3Cl)c2c1	x	x	-8%	x	x
CCOC(=O)c1c(CN(C)C)oc2cc(CN(C)C)c(O)c(CSc3ccccc3)c12	-17%	2.3µM*	-20%	0.37µM*	10%
COc1ccc(Nc2nc(N)nc(CSC(=S)N3CCN(c4ccccc4)CC3)n2)cc1	-27%	12µM*	-3%	u	18%
CC(C)Cc1ccc(C(=O)Nc2ccc(Cc3ccncc3)cc2)o1	5%	-24%	-34%	-21%	-24%
O=C(COC(=O)/C=C/c1ccccc1[N+](=O)[O-])Nc1ccc(S(=O)(=O)N2CCOCC2)cc1	-10%	x	x	x	x
CCOC(=O)N1CC=C2C(C#N)=C(N)C(C#N)(C#N)[C@H](c3ccc(OCC)c(OCC)c3)[C@H]2C1	-5%	8%	-31%	5.2µM*	5%
Cc1ccc(NC2=CC(=O)CC(c3ccc(Cl)cc3)C2)cc1 (stereo not given)	9%[2.32 µM]	u	2%	13µM*	-5%
CCc1nnc(NS(=O)(=O)c2ccc(Nc3ccc4nonc4c3[N+](=O)[O-])cc2)s1	24%	u	-17%[57.1 µM]	1%	8%
Cc1ccc(-n2ncc(C(=O)N3CCN(c4cccc(C)c4)C(C)C3)c2C2CCN(C(=O)OC(C)(C)C)CC2)cc1 (stereo not given)	x	x	-11%	x	x
COc1ccccc1N(C)c1cc2c(c3c1ccn3C)C1CCC2C1 (stereo not given)	13µM*	x	x	x	x
CCCCN(C)CC(O)Cn1cc(/C=C/C(=O)c2ccc(OCC)cc2)c2ccccc21 (stereo not given)	x	u	3%	5.2µM*	3%
O=C1CC(N2CCC(O)CC2)C(=O)N1c1ccc(Br)cc1 (stereo not given)	10%	-21%	56µM*	12%	-185%
CCS(=O)(=O)NCC(c1cccnc1)N1CCN(c2ccccc2OC)CC1 (stereo not given)	2%	-2%	3%	-7%	u
O=C(NCCCn1ccnc1)Nc1ccc(Cl)c(Cl)c1	u	2.1µM*	14%	12µM*	-36%
COc1ccccc1N(CC(O)CN1C(C)CCCC1C)S(=O)(=O)c1ccccc1 (stereo not given)	2%	-2%	-6%	-4%	-7%
